Data from ChEMBL document CHEMBL1961873, “Compounds: GSK PKIS; Assays: Nanosyn kinase panel” (2012).

What was measured:
[1] = test system: Epidermal growth factor receptor (Homo sapiens), P00533 [T790M]; conditions: at 1 µM
[2] = test system: Epidermal growth factor receptor (Homo sapiens), P00533 [L858R,T790M]; conditions: at 0.1 µM
[3] = test system: Epidermal growth factor receptor (Homo sapiens), P00533 [L858R,T790M]; conditions: at 1 µM
[4] = biological target: Ephrin type-A receptor 2 (Homo sapiens) (UniProt P29317); conditions: at 0.1 µM
Ephrin type-A receptor 2 (Homo sapiens), sequence (P29317 whole entry): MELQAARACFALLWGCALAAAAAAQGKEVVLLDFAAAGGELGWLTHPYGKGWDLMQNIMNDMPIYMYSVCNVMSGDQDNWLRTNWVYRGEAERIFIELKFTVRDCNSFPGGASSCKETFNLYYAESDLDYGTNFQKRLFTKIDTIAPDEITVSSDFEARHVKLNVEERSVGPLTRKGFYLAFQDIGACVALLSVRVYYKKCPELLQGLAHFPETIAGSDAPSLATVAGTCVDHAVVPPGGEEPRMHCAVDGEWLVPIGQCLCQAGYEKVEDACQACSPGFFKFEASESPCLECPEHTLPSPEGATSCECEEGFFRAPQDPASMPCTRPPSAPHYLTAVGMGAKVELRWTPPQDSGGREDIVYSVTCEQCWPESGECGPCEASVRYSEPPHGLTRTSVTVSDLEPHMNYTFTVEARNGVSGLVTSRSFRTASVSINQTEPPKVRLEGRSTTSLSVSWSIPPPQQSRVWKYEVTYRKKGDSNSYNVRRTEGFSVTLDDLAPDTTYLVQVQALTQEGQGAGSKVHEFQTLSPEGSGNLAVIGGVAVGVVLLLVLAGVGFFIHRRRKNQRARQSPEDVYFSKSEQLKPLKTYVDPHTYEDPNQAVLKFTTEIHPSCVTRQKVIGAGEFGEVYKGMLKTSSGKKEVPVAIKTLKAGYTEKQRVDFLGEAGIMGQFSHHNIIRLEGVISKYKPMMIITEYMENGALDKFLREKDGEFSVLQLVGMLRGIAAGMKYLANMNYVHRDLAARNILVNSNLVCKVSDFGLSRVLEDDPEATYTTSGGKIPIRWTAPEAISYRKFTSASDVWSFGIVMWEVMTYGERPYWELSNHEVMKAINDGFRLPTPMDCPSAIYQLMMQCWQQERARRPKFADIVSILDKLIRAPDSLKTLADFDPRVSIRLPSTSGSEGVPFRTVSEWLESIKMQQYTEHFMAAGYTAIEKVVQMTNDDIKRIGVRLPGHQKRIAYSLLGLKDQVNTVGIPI

[5] = biological target: Ephrin type-A receptor 2 (Homo sapiens) (UniProt P29317); conditions: at 1 µM
[6] = biological target: T1, Ephrin type-A receptor 3 (Homo sapiens) (UniProt P29320); conditions: at 0.1 µM
T1 sequence (whole entry): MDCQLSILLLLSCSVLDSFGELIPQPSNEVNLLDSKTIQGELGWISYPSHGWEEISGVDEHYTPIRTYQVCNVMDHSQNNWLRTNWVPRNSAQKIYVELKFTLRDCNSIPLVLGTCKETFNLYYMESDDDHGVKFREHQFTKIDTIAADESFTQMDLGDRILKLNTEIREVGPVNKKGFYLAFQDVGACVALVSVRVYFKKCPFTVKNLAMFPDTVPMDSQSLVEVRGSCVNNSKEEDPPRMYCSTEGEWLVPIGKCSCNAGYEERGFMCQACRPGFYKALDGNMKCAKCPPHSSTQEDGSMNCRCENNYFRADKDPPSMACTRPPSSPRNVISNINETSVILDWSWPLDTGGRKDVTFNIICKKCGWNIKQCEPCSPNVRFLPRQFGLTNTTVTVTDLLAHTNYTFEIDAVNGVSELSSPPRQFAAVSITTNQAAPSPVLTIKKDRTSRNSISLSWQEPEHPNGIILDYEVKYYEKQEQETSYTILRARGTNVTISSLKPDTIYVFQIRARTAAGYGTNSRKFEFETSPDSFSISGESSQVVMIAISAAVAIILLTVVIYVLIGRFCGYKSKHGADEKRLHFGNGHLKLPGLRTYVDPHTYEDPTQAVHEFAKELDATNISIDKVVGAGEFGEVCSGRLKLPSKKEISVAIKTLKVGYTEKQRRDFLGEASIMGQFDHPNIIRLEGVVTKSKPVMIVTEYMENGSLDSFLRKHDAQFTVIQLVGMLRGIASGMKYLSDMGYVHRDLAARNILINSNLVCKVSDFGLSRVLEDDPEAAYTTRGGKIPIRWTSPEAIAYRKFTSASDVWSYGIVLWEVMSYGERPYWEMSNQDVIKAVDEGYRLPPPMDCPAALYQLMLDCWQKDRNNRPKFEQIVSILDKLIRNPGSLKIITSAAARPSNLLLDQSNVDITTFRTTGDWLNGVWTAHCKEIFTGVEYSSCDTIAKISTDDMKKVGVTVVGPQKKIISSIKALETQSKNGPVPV

[7] = biological target: T1, Ephrin type-A receptor 3 (Homo sapiens); conditions: at 1 µM
[8] = biological target: Ephrin type-A receptor 4 (Homo sapiens) (UniProt P54764); conditions: at 0.1 µM
Ephrin type-A receptor 4 (Homo sapiens), sequence (P54764 whole entry): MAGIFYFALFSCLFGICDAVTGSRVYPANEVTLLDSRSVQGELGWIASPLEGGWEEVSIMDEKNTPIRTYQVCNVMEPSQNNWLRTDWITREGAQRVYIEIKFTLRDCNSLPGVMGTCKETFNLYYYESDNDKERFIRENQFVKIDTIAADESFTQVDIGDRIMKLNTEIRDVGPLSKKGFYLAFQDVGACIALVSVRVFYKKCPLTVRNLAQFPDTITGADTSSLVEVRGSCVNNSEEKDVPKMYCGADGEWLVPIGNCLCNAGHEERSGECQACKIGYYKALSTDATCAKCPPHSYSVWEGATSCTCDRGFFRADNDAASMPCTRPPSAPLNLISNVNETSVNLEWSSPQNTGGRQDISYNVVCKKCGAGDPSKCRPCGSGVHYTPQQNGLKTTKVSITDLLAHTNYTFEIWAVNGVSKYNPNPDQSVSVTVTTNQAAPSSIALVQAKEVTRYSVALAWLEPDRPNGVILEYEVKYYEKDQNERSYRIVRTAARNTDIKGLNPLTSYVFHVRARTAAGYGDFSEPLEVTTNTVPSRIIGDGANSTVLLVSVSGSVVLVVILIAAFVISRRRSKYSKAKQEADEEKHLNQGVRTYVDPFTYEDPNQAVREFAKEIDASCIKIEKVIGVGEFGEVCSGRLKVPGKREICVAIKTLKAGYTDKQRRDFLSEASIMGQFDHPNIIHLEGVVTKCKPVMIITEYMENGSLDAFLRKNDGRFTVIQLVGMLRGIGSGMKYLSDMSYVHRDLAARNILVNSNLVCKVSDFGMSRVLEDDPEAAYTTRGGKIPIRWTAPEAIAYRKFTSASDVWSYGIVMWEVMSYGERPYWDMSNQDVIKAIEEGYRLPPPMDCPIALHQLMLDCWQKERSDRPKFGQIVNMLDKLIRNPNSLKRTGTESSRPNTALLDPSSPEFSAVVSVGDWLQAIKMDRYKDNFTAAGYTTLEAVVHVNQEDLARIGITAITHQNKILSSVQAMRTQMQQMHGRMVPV

[9] = biological target: Ephrin type-A receptor 4 (Homo sapiens) (UniProt P54764); conditions: at 1 µM
[10] = biological target: T2, Ephrin type-B receptor 2 (Homo sapiens) (UniProt P29323); conditions: at 0.1 µM;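 note: reported as mean inhibition of EPHB2, from the GSK PKIS dataset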
T2 sequence (whole entry): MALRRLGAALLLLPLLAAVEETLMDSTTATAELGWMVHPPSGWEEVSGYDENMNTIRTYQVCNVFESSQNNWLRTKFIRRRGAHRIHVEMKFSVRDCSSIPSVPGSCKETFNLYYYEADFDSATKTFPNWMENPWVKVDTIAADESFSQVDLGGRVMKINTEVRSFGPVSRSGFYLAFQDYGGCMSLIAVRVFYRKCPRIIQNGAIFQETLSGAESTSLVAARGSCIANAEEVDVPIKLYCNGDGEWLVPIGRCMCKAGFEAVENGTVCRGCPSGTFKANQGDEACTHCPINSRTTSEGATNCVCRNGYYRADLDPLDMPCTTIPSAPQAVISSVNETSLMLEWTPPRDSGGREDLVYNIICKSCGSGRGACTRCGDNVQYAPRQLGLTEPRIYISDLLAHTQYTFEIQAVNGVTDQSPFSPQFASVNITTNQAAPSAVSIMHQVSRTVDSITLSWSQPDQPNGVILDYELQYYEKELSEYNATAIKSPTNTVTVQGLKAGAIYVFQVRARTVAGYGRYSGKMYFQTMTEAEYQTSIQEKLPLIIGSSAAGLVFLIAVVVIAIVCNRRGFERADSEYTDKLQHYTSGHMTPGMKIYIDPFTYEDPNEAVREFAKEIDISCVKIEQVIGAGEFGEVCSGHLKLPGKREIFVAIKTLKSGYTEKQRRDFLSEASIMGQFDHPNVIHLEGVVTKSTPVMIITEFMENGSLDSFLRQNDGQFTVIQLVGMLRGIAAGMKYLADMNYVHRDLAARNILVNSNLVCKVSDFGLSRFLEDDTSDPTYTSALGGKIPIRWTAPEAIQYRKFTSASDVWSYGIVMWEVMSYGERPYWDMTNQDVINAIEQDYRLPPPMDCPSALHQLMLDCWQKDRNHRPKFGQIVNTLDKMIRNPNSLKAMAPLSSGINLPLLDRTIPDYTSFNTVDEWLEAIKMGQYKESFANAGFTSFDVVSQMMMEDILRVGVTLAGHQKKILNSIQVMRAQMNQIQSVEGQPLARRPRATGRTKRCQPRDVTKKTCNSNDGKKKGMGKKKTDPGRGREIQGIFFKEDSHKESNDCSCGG

Epidermal growth factor receptor (Homo sapiens), P00533 [T790M], sequence (P00533 whole entry T790M): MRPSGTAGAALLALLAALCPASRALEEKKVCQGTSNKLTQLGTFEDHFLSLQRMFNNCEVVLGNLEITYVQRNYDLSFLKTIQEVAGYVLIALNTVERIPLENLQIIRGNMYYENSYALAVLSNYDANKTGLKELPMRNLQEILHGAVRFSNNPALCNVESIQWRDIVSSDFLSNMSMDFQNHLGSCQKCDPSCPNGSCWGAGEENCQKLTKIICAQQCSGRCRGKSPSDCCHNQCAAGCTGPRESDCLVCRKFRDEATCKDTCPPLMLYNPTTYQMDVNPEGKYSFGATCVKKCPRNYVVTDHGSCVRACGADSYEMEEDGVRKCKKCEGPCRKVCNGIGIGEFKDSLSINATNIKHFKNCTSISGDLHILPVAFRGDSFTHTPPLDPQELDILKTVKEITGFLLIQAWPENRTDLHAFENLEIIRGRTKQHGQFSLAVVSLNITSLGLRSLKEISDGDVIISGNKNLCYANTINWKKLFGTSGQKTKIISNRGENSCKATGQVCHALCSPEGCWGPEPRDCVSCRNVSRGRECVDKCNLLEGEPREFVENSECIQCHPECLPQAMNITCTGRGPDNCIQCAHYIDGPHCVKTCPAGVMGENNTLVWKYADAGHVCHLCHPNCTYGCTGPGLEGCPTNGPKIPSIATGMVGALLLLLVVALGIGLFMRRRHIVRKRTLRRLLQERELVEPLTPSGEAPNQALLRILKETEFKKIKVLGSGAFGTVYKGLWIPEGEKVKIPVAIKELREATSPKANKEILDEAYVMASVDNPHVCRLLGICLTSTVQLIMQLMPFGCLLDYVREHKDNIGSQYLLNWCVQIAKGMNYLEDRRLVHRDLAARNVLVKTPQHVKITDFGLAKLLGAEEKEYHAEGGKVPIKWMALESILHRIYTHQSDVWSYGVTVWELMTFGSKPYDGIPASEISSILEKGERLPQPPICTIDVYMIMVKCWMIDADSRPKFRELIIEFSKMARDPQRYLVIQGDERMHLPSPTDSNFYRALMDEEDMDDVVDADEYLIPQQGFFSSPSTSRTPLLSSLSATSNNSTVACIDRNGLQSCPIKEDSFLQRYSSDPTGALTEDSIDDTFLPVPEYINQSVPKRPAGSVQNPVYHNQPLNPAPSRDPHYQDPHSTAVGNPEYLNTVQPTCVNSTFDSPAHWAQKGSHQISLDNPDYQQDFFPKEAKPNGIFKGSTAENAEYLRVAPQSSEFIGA
Epidermal growth factor receptor (Homo sapiens), P00533 [L858R,T790M], sequence (P00533 whole entry T790M/L858R, looked up): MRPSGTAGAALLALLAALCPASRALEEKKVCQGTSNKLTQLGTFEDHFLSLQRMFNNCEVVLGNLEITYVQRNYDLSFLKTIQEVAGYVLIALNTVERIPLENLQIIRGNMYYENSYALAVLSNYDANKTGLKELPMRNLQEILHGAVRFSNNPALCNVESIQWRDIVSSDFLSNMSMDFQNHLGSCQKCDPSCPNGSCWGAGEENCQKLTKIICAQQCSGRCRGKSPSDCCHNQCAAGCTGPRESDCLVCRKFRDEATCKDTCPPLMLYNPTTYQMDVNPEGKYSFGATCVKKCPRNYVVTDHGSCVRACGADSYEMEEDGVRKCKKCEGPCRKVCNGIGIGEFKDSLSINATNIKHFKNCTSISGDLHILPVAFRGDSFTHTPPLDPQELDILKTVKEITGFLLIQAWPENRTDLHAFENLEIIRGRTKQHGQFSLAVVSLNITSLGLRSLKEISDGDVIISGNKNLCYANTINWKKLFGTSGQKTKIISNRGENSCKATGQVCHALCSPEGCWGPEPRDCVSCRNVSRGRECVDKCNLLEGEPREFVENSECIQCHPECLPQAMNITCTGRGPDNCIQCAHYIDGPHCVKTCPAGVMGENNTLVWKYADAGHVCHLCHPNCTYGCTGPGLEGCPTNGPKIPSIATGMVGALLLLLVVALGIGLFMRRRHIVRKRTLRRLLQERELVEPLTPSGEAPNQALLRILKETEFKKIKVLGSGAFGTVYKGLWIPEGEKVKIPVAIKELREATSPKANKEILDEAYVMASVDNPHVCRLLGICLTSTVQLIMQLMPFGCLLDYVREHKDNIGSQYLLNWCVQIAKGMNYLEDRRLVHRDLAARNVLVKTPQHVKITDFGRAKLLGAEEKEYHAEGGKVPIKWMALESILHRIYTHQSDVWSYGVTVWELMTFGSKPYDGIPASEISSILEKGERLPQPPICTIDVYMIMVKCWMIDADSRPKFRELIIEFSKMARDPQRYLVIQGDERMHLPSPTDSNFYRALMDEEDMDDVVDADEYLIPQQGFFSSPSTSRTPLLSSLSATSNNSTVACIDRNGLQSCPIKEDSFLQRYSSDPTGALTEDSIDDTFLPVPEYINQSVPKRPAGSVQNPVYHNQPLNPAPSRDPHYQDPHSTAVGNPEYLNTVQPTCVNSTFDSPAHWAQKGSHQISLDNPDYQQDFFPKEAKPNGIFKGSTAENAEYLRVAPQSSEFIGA

Structure (SMILES)	inhibition [1] [%]	inhibition [2] [%]	inhibition [3] [%]	inhibition [4] [%]	inhibition [5] [%]	inhibition [6] [%]	inhibition [7] [%]	inhibition [8] [%]	inhibition [9] [%]	inhibition [10] [%]
Fc1ccc(-c2cc(-c3c[nH]nc3-c3ccccn3)ccn2)cc1	5.56	-1.9	6.43	1.25	0.94	3.9	4.31	11.9	14.8	3.6
CN1CCC(n2cnc(-c3ccc(F)cc3)c2-c2ccnc(N)n2)CC1	1.75	-4.77	0.83	0.47	-0.42	1.8	2.95	5.99	7.11	5.98
CCn1c(-c2nonc2N)nc2c(C#CC(C)(C)O)nc(OC[C@H](N)c3ccccc3)cc21	4.71	0.92	2.55	0.4	-0.31	2.11	1.87	5.06	4.87	0.04
O=S(=O)(CCNCc1ccc(-c2ccc3ncnc(Nc4ccc(OCc5cccc(F)c5)c(Cl)c4)c3c2)o1)c1ccccc1	6.26	1.22	1.97	1.86	1.73	4.61	6.18	5.63	13.3	14.7
NS(=O)(=O)c1ccc(N/N=C2\C(=O)Nc3ccc4ncccc4c32)cc1	-0.36	1.77	5.28	1.99	9.56	5.42	12.4	8.83	31	8.06
Cc1ccc(O)cc1Nc1ccnc2cc(-c3ccccn3)ccc12	15.3	3.59	30.4	34.4	80.2	79.3	87.5	91.2	90.9	90.5
O=C(O[C@H]1CN[C@H](C#Cc2cc3ncnc(Nc4ccc(Cc5ccccc5)cc4)c3s2)C1)N1CCOCC1	10.5	-1.96	-1.31	-0.49	-1.09	2.25	3.5	3.73	5.5	7.69
CN(C)CCOc1ccc(-c2nc(-c3ccncc3)c(-c3ccc4c(c3)CC/C4=N\O)[nH]2)cc1	2.29	2.36	6.66	1.49	0.74	2.42	3.57	6.96	9.28	5.22
CCc1nn2ncccc2c1-c1ccnc(NC2CC2)n1	1.56	-2.33	0.76	0.52	0.58	2.4	3.87	4.8	8.02	-1.23
CCNC(=O)O[C@H]1CN[C@H](C#Cc2cc3ncnc(Nc4ccc(OCc5cccc(F)c5)c(Cl)c4)c3s2)C1	10.6	2.62	4.48	3.3	2.25	6.99	4.34	8.98	6.16	8.39
CC(C)COC(=O)c1ccc2c(c1)/C(=C/Nc1ccc(S(N)(=O)=O)cc1)C(=O)N2	-2.28	-2.38	3.71	-3.29	-3.24	-2.74	0.31	-1.11	1.79	-3.84
CCN(CC)S(=O)(=O)c1ccc(OC)c(Nc2ncc(-c3ccccc3)o2)c1	2.04	0.39	-0.47	4.36	2.14	2.4	2.35	9.54	13.8	5.55
COc1ccc(-c2oc3ncnc(N)c3c2-c2ccc(NC(=O)Nc3cc(C(F)(F)F)ccc3F)cc2)cc1	3.03	-0.45	7.47	87.9	95.7	82.1	87.1	87.3	87.6	85.7
CNC(=O)c1cccc(C#Cc2cncnc2Nc2ccc(OCc3cccc(F)c3)c(Cl)c2)c1	4.1	-0.69	1.65	2.11	-0.11	1.08	0.39	5.81	6.8	3.54
COc1cc2c(cc1Nc1nc(Nc3ccsc3C(N)=O)c3cc[nH]c3n1)N(C(=O)CN(C)C)CCC2(C)C	70.8	51.9	84.7	1.53	0.81	4.65	4.34	7.86	6.49	6.01
COc1cccc(-n2ncc3c(N/N=C/c4ccc(F)cc4)ncnc32)c1	3.89	1.74	1.29	4.28	5.62	4.05	4.06	7.96	15.7	5.53
FC(F)(F)c1cccc(-c2nn3ncccc3c2-c2ccnc(Nc3ccc4c(c3)OCCO4)n2)c1	8.22	2.69	15.9	2.29	1.84	2.54	3.44	4.56	7.91	3.11

Structure (SMILES)	inhibition [1] [%]	inhibition [2] [%]	inhibition [3] [%]	inhibition [4] [%]	inhibition [5] [%]	inhibition [6] [%]	inhibition [7] [%]	inhibition [8] [%]	inhibition [9] [%]	inhibition [10] [%]
CCn1c(-c2nonc2N)nc2c(C#CC(C)(C)O)ncc(OC3CCNCC3)c21	1.16	1.78	0.14	1.52	0.34	1.03	3.69	4.06	6.59	-2.87
Cc1cccc2c1NC(=O)/C2=N\Nc1ccc(S(N)(=O)=O)cc1	0.35	3.72	1.46	2.85	3.42	4.1	3.43	6.06	7.18	7.03
COc1cccc(-c2c[nH]c3c(N/N=C/c4ccncc4)ncnc23)c1	2.55	2.51	22.9	3.62	14.6	3.44	6.01	8.17	30.5	10.3
N#Cc1c(NC(=O)CN2CCOCC2)sc2c1CCCC2	4.76	2.42	4.77	1.79	1.43	5.54	6.42	7.58	13.1	8.79
Nc1nc(-c2cccc(Cl)c2)c(-c2ccc3ncccc3n2)s1	6.65	5	7.85	0.6	0.92	4.59	4.27	11	14.8	6.05
COc1cc(N2CCN(C(C)C)CC2)ccc1Nc1nc(Nc2ccc(F)cc2C(N)=O)c2cc[nH]c2n1	79.5	56.5	90.4	0.87	-0.92	1.78	1.28	4.96	6.43	4.59
NS(=O)(=O)c1ccc(Nc2ncc(-c3ccccc3)o2)cc1	0.87	2.14	0.87	2.66	3.5	2.94	4.57	7.23	12	5.54
O=C(Nc1n[nH]c2cc(-c3ccc(F)cc3)ccc12)C1CC1	1.6	1.46	1.41	-2.34	-1.62	2.89	4.36	7.63	4.17	6.99
c1ccc(COc2ccc(Nc3ncnc4ccc(-c5ccco5)cc34)cc2)cc1	5	-0.19	-1.64	0.9	-0.47	-0.08	0.71	0.05	2.86	–
COc1cc(/C=N/Nc2ncnc3[nH]ncc23)ccc1O	4.2	-0.56	5.5	6.02	21	5.55	16.5	14.9	55.3	11.7
COc1ccc(-c2cc(-c3c[nH]nc3-c3ccccn3)ccn2)cc1	4.53	2.1	4.71	2.38	1.07	4.5	7.51	8.66	14.1	7.99
COC(=O)Nc1nc2ccc(Oc3ccc(NC(=O)Nc4cccc(Cl)c4)cc3)cc2[nH]1	-0.68	-2.96	0.71	7.68	41.2	4.1	8.5	22.3	62.9	36.9
CCn1c(-c2nonc2N)nc2cnc(Oc3cccc(NC(=O)c4ccc(N(C)C)cc4)c3)cc21	0.52	-1.54	-0.4	-2.08	-3.39	2.26	4.01	4.68	-0.31	5.07
Nc1nc(-c2ccc(F)cc2)c(-c2ccc3ncccc3n2)s1	5.63	4.54	14.7	0.69	0.59	5.86	6.22	9.7	14.6	9.15
CC1=C(C(=O)Nc2cc(Cl)c3[nH]ncc3c2)C(c2ccc(C(F)(F)F)cc2)CC(=O)N1 (centres undefined)	4.57	1.19	1.94	-2.83	-2.1	2.24	2.48	8.02	6.71	1.63
NC(=O)c1sc(-n2cnc3ccc(C(F)(F)F)cc32)cc1OCc1ccccc1Br	4.07	-0.44	3.88	-2.06	-1.67	2.19	5.58	10.1	8.59	5.67
